# A selection: hits, their analogues and other compounds. The true share with any hit is near 1.4%.
# MRP1 act: MRP-1 activation | H69AR cells + doxorubicin, viability rescue, CellTiter-Glo | viability increase, % at 10 µM | 0.61% of 140,000 active;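 active means viability gain under doxorubicin at or above a set limit, the compound median plus 3 SD, cut at about 4.7% in these data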;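 further: MRP-1 overexpressing cells given doxorubicin 25 µM after compound pretreatment; 18-22 h compound pretreatment then 72 h with doxorubicin before readout; 0% = doxorubicin-only wells and 100% = vehicle-treated cells without doxorubicin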
# MRP resist rev: MRP-mediated drug resistance reversal; H69AR cells + 2 uM doxorubicin, CellTiter-Glo, 72 h; differential viability (reversal), % at 10 µM; 0.04% of 85,000 active; AID 602;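 active means viability drop by adding the cancer drug above about 55%, with treated viability meeting a 40% cutoff, limit read from the data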;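 further: viability without doxorubicin minus viability with 2 µM doxorubicin for each compound; larger differential means the compound sensitizes cells more to doxorubicin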
# NFkB transloc inh: blocks IL-1B driven NFkB nuclear translocation in HUVEC cells; HUVEC IL-1B NFkB p65 nuclear translocation imaging; inhibition, % at 2 µM; 0.43% of 94,000 active; AID 796;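 active means inhibition above about 30% together with a positive call from visual inspection of the well image, limit read from the data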;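 further: nuclear over cytoplasmic p65 intensity ratio measured by imaging; 0% = IL-1B stimulated DMSO wells and 100% = unstimulated DMSO wells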
# HUVEC tox IL1B: HUVEC cytotoxicity counter-screen, IL-1B stimulated | cell count reduction, % at 2 µM | 0.41% of 94,000 active | HUVEC cell count loss, Hoechst imaging | AID 845;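 active means cell count reduction more than 3 SD above the screen-wide mean, cut at about 70% in these data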;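 further: normalized per plate to untreated control cells as the no-loss baseline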
# IL1B NFkB pot: enhances IL-1B driven NFkB nuclear translocation. HUVEC IL-1B NFkB p65 nuclear translocation imaging. activation, % at 2 µM. 0.3% of 94,000 active;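 active means activation above 40%, about the mean plus 3 SD, also judged a hit on visual image review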;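 further: percent activation is computed from the nuclear over cytoplasmic p65 intensity ratio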
# SDO1 yeast rescue: sdo1-depleted yeast growth rescue; z-score at 10 µM; 0.21% of 140,000 active; S. cerevisiae sdo1-depleted JHY4D growth rescue, OD600 30 h; hits give high values; pdr5 snq2 efflux-pump mutant strain; AID 817;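 active means z-score above 3 at both the 24 hr and the 30 hr optical density reads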;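 further: z-score against mean and SD of all compound wells on the same plate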
# * hit, by the source's call; . = no result given; [ ] = another dose, or the depositor's remark.
SMILES,MRP1 act,MRP resist rev,NFkB transloc inh,HUVEC tox IL1B,IL1B NFkB pot,SDO1 yeast rescue
Cc1noc(/C=C/N(C)C)c1S(=O)(=O)N1CCCC(C(=O)NCc2ccccc2Cl)C1 (stereo not given),7.6*,8,5,-2,-5,0.61
CC(/C=C1\SC(=O)N(CCCC(=O)O)C1=O)=C\c1ccccc1,-3,.,.,.,.,0.09
COc1ccc(-c2nc(C#N)c(N3CCc4ccccc4C3)o2)cc1OC,0,-4,-4,-2,4,-0.84
O=C(COC(=O)C1=COCCO1)NCCCc1ccccc1,0,-2,-13,-6,13,0.31
CCOc1ccc(NC(=O)CN2C(=O)C3CC=CCC3C2=O)cc1 (stereo not given),-1,7,4,93*,-4,0.13
Nc1ncnc2nc(Sc3ccc(Cl)cc3)[nH]c12,-2,-38,34*,6,-34,2.7
CC(=O)c1coc2ccc(OCCN3CCCCC3)cc12,-3,20,-43,-27,43*,-0.27
CC(C)(C)/C(O)=C(/C#N)c1nc2ccccc2[nH]1,1,19,-8,18,8,-0.74
CC(=O)CC(c1ccccc1)S(=O)(=O)c1ccc(C)cc1 (stereo not given),-2,.,-4,-17,4,-1
COc1cc(/C=C2\SC(=S)N(Nc3ccccc3)C2=O)ccc1O,0,.,.,.,.,-1.8
CCN(CC)Cc1nc2c(c(=O)[nH]1)C1(CCCCC1)Cc1ccccc1-2,-3,-14,5,90*,-5,-1.4
CCOC(=O)c1cc(-c2ccccc2)sc1NC(=O)CC,-1,.,.,.,.,-0.11
CCC1C(=O)N(C)CCc2ccccc21 (stereo not given),-2,.,.,.,.,-0.16
CCCCCn1c(CN2CCCCC2C)nc2c1c(=O)n(C)c(=O)n2C (stereo not given),6.0*,-2,-12,-79,15,-0.57
COc1ccc(OCc2nnc(SCC(=O)N3c4ccccc4Sc4ccc(Cl)cc43)o2)cc1,15*,.,-15,-30,15,-0.43
Nc1cc(-c2cccc([N+](=O)[O-])c2)[nH]n1,0,.,.,.,.,0.65
CCSc1nnc(-c2ccc(C)cc2)c2ccccc12,5.6*,.,.,.,.,-1.9
Cc1ccc(N(C)C(=O)N2CCN(S(=O)(=O)c3ccc(C)cc3)CC2)cc1,-4,20,.,.,.,-1.6
COc1ccc(C2C3=C(CC(C)(C)CC3=O)Nc3c2c(=O)[nH]c(=O)n3Cc2ccccc2)cc1OC (stereo not given),-2,0,-9,4,9,-0.12
Cc1ccccc1NC(=O)c1sc(NC(=O)COc2ccccc2)c(C#N)c1C,-2,.,.,.,.,-0.7
CC(C)(C(=O)c1ccccc1)/[N+]([O-])=C/c1ccc(Br)cc1,.,.,-4,-3,4,.
O=C(NCCCO)c1nc2ccccc2s1,0,-6,-42,10,42*,0.36
COc1ccc(/C(O)=C2/C(=O)C(=O)N(CCN(C)C)C2c2ccc(OC)c(OC)c2)c(C)c1 (stereo not given),1,-3,39*,8,-39,0.9[7.9 µM]
CCCCn1c(=O)nc2n(-c3ccc(Cl)cc3)c3ccccc3cc-2c1=O,-1,.,.,.,.,-0.35
COc1cccc(N=Nc2c(N)[nH]n3c(=O)cc(-c4ccccc4)nc23)c1,-1,.,.,.,.,0.53
SMILES,MRP1 act,MRP resist rev,NFkB transloc inh,HUVEC tox IL1B,IL1B NFkB pot,SDO1 yeast rescue
O=C1CC(=O)N(Cc2ccco2)C(=S)N1,0,6,32*,5,-32,1
CCCCN(CC)S(=O)(=O)N1CCC(C(=O)NCc2ccc(F)cc2)CC1,-1,5,-24,-17,24,-1.1
COC(=O)Nc1ccc(S(=O)(=O)Nc2ccc(O)cc2)cc1,-3,60*,3,47,-3,1.4
O=C(/C=C/NNC(=O)c1ccccc1)c1ccc(Br)cc1,6.0*,-28,17,5,-17,0.28
Clc1ccc(CNCc2cccs2)c(Cl)c1,1,.,.,.,.,1.7
CCn1c(C)nc2cc(C(=O)NNC(=O)CCC3CCCC3)ccc21,1,.,.,.,.,1.2
CCCCC(=O)NS(=O)(=O)c1ccc(NS(C)(=O)=O)cc1,1,.,.,.,.,-0.36
